Potency and activity change, negative = inhibition data for 37 compounds are collected here from PubChem BioAssay (NCATS).

Inconclusive results are not listed. Where a call stands in place of a potency, no number is given. Active and inactive are the calls of the source. Calls come from the whole dose curve; as a rule, active = well fitted inhibition curve with a large enough effect in the repeat runs; inconclusive = weak or mixed curves; inactive = flat fitted curve, though single readings scatter.
Potency is the fitted concentration of half-maximal effect.

Cytochrome P450 2D6 (Homo sapiens), sequence (P10635 whole entry, looked up): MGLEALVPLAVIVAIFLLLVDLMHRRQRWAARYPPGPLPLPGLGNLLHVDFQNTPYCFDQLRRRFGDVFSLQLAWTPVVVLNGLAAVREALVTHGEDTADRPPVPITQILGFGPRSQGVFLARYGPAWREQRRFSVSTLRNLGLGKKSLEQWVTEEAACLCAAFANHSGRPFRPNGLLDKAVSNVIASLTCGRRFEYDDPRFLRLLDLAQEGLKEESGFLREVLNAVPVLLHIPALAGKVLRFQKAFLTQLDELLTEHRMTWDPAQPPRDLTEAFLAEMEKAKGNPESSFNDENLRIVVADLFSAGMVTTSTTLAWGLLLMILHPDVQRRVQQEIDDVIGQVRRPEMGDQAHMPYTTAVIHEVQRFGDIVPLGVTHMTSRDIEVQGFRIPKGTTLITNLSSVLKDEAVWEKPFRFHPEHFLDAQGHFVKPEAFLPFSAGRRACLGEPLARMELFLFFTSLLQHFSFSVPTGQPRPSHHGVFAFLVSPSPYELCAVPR

This assay addresses Cytochrome P450 2D6 (Homo sapiens) (UniProt P10635). The assay is described as follows: Cytochrome P450 family 2 subfamily D member 6 (CYP2D6) small molecule antagonists: luciferase biochemical (cell-free) qHTS assay (AID 1645840). Note: nearly all actives have a fitted effect of over 55% in size. The following applies: P450-Glo CYP2D6 enzyme, luciferin luminescence, 1 h; series mostly up to 57.4 µM. An outline of the steps: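 P450-Glo luminescent screen: recombinant CYP2D6 enzyme–proluciferin substrate mix preincubated with compound 10 min at room temperature, then NADPH regeneration added for 1 h at room temperature. Detection reagent added for 20 min; luciferin light read as relative luminescence units.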
In general terms: qHTS replaces the single test concentration by a dilution series.
As to `O=C(O)C(=O)Nc1cccc(-c2nn[nH]n2)c1`, the Potency result was “inactive”. The same measure, in the same setting: the result for `C/C(=N\O)[C@@H](C)NCC(C)(C)CN[C@H](C)/C(C)=N/O` reads “inactive”; that for `C#Cc1ccc(-c2ccccc2F)cc1`, 15.1 µM (active); that for `CC(=O)c1ccc(O)c(C(N)=O)c1`, “inactive”. With `Cc1ccc2c(Cl)cc(Cl)c(O)c2n1`, the Potency entry was “inactive”. As for `CC(=O)O[C@@H]1CC2C3CCc4cc(OC(=O)c5ccccc5)ccc4C3CCC2(C)[C@H]1OC(C)=O` (some centres not stated), the Potency entry was “inactive”. Same read-out and setting: to `Nc1ccc(C(=O)OCC(O)CO)cc1` (configuration not stated) belongs “inactive”; to `O=C1OC2(c3ccccc31)c1cc(I)c(O)c(I)c1Oc1c2cc(I)c(O)c1I`, 17.4 µM (active); to `CN1Cc2cc(C(=O)N3CCC(C4CCNCC4)CC3)ccc2NC(CC(=O)O)C1=O` (configuration not stated), “inactive”. On to `NCC[C@H](O)C(=O)N[C@@H]1C[C@H](N)[C@@H](O[C@H]2O[C@H](CN)[C@@H](O)[C@H](O)[C@@H]2O)[C@H](O)[C@@H]1O[C@H]1O[C@H](CO)[C@@H](O)[C@H](N)[C@@H]1O`, for which the activity change, negative = inhibition is 10.7% [at 0.91 µM] (inactive). Regarding `CCOc1c(N2CCOCC2)cnn(C)c1=O`, the Potency result was “inactive”. Turning to `COc1cc(S(N)(=O)=O)cc(C(=O)O)c1OC`, the Potency entry is “inactive”. The same measure, in the same setting: the result for `CC1CC(=O)NN=C1c1ccc(NCC(C)(C)NCC(O)COc2cc(Cl)ccc2C#N)cc1` (configuration not stated) reads 0.871 µM (active); that for `NC(=O)COCCN1CCN(C(c2ccccc2)c2ccc(Cl)cc2)CC1` (configuration not stated), “inactive”; that for `CO/N=C(\C(=O)O)c1csc(NC(=O)CCl)n1`, “inactive”. Same read-out and setting: to `C1N2CN3CN1CN(C2)C3` belongs “inactive”; to `CC(C)C(=O)Nc1cccc(C(F)(F)F)c1`, “inactive”; to `CCCC(=O)OCOC(=O)C1=C(C)NC(C)=C(C(=O)OC)C1c1cccc(Cl)c1Cl` (configuration not stated), 16.2 µM (active). Same read-out and setting: to `O=C(O)c1ccc(OCCN2CCCCC2)cc1` belongs “inactive”; to `CC(COc1ccccc1)NN` (configuration not stated), 16.9 µM (active). With `Cc1coc2ccccc2c1=O`, the Potency entry was “inactive”. `C=CCOc1cc(Cl)ccc1C(=O)NCCN(CC)CC`: the Potency was 0.275 µM (active). As to `CC(C)=CCC/C(C)=C/CC/C(C)=C/CCC(=O)OC/C=C(\C)CCC=C(C)C`, the Potency result was “inactive”.

Consider `CCn1ccc(NS(=O)(=O)c2ccc(N)cc2)nc1=O`, for which the Potency entry is “inactive”. With `N#CSCC(=O)O`, the Potency result is “inactive”.

In the case of `O=C(Oc1ccccc1)c1cccc(C(=O)Oc2ccccc2)c1`, the Potency was 30.7 µM (active).

For the compound `CC(=O)N[C@@H](CCC(N)=O)C(=O)O`, the Potency result was “inactive”. Regarding `CCC1(c2cnc[nH]2)Cc2ccccc2C1`, the Potency was 0.309 µM (active).

As for `CCN1CCN(C(=O)N[C@@H](C(=O)N[C@@H]2C(=O)N3[C@@H]2SC(C)(C)[C@H]3C(=O)O)c2ccccc2)C(=O)C1=O`, the Potency entry is “inactive”. In the case of `COC(=O)/C=C\C(=O)OC`, the Potency entry is “inactive”.

In the case of `CCCC(CCC)(C(=O)OCC)C(=O)OCC`, the Potency entry is “inactive”. With `CCc1cc(S(=O)(=O)O)c2cc(C(C)C)cccc1-2`, the Potency entry is “inactive”. With `C1=CC2C3C=CC(C3)C2C1` (configuration not stated), the Potency result was “inactive”. Take `COc1ccc(/C(C)=C/C(=O)O)c(OC)c1`: the Potency result is “inactive”. For `O=C1c2ccccc2CCc2ccccc21`, the Potency entry is “inactive”.

As to `COc1cc(C=O)ccc1O`, the Potency result was “inactive”. `COC(=O)c1cc(S(N)(=O)=O)ccc1OC`: the Potency result is “inactive”.
